# Compound activity from PubChem.
# The sample as a whole holds a higher share of hits than the screen did.
# Methyltransferases: Primary Screen for Target Class Profiling of Small Molecule Inhibitors of Methyltransferases; AID 1745853, 2022; calls only at 40 µM; actives 3.9% (n = 25,000); purified enzyme, MTase-Glo SAH luminescence; hits give low values; call rule not given here
#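 Each enzyme was assayed with SAM and its substrate. SAH formation detected by MTase-Glo luminescence; single-point 40 uM screen[…].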
# * hit, by the source's call; i = inactive; + = active, no number. % is set by controls: 0 for no effect and ±100 for the full control effect.
SMILES,Methyltransferases
O=C(CCn1ccc2cc(S(=O)(=O)N3CCCCC3)ccc21)NCC1CCCO1 (stereo not drawn),i
COc1ccc(CNC(=O)c2cc3n(n2)CC(C)(C(=O)NC2CCCC2)N(C)C3=O)c(OC)c1 (stereo not drawn),i
COC(=O)c1cc2n(n1)CC(C)(C(=O)NC1CCCCCC1)N(Cc1cccc(OC)c1)C2=O (stereo not drawn),i
COc1ccccc1Oc1ncccc1CNCc1c(F)cccc1Cl,i
CCN1CCN(Cc2cc3ccc(C)cc3nc2-c2ccc(OC)c(OC)c2)CC1,i
COc1ccc(-c2cc3n(n2)CC(C)(C(=O)NCc2ccccc2OC)N(c2cc(C)cc(C)c2)C3=O)cc1 (stereo not drawn),i
O=C(c1n[nH]c2ccccc12)N1CCCC1c1nc(CCOCC2CCOCC2)no1 (stereo not drawn),i
COc1cc2nc(N3CCN(C(=O)COc4c(OC)cccc4C(C)C)CC3)nc(N)c2cc1OC,i
COc1ccc2c(c1)CCC1C2CC[C@@]2(C)C1CC[C@@H]2NCCCCCCN1C(=O)CCC1=O (stereo partly drawn),i
C=CCc1ccc(O[C@@H]2O[C@H](CO)[C@@H](O)[C@H](O)[C@H]2O)c(O[C@@H]2O[C@H](CO)[C@@H](O)[C@H](O)[C@H]2O)c1,i
CN1CCCN(C(=O)c2ccccc2F)c2ccccc21,i
COc1ccc2cc3n(c2c1)CC(C)(C(=O)NC1CCCC1)N(CCCc1ccccc1)C3=O (stereo not drawn),i
NS(=O)(=O)c1ccc(C(=O)NC(Cc2ccncc2)C2CC(O)C2)cc1 (stereo not drawn),i
COc1ccc(OC)c(S(=O)(=O)N2CCc3nc(-c4ccc(F)cc4)ncc3C2)c1,i
COc1ccc(CCNC(=O)c2cc3n(n2)CC(C)(C(=O)NCc2ccccc2)N(C)C3=O)cc1OC (stereo not drawn),i
C/C=C(\C)C(=O)OCC1OC(OCC2OC(OC3(CO)OC(CO)C(O)C3O)C(O)C(O)C2O)C(O)C(O)C1O (stereo not drawn),i
C=C(C(=O)O)[C@@H]1CC[C@H](C)[C@@H]2CC(=O)C(C)=C2C1,+
CC(C)NC(=O)c1ccc2c(=O)n(Cc3ccccc3)c3nn(CC(=O)Nc4ccccc4)c(=O)n3c2c1,i
C/C=C/c1cc(OC)c2c(c1)[C@@H](C)[C@@H](c1ccc(O)c(OC)c1)O2,+
CCc1ccc(CNC(=O)c2ccc3c(=O)nc4c(-c5ccccc5)n[nH]n4c3c2)cc1,i
CC1(C(=O)NC2CCCCCC2)Cn2nc(C3CC3)cc2C(=O)N1Cc1cccc(Cl)c1 (stereo not drawn),i
CN1C(=O)c2cc(C(=O)NCc3cccc(Br)c3)nn2CC1(C)C(=O)NCc1ccc(F)cc1 (stereo not drawn),i
CCN1CCC[C@@H]1CNC(=O)c1ccc2c(c1)NC(=O)/C(=C/c1ccccc1F)S2,+
CCCCN(CC)CCN1C(=O)c2ccc(-c3ccco3)n2CC1(C)C(=O)NC1CCCCC1 (stereo not drawn),i
c1ccc2c(CCNc3ccc(Nc4ccncc4)cc3)c[nH]c2c1,+
SMILES,Methyltransferases
CC(C)OCCCn1c(=O)c2ccccc2n2c(=O)n(Cc3c(F)cccc3Cl)nc12,i
O=c1[nH]c2ccc(S(=O)(=O)N(CCO)CCO)cc2[nH]1,i
Cn1c2c(c3ccccc31)C(C(=O)NCc1ccc(F)cc1)N(Cc1ccc(Cl)cc1)C(=O)CS2 (stereo not drawn),i
O=C(c1ccc(Nc2nccc(-c3cc4ccccc4s3)n2)cc1)N1CCC(N2CCCC2)CC1,+
O=C(O)c1ccc2c(c1)C1C=CCC1C(c1ccc(Cl)cc1)N2 (stereo not drawn),+
Cc1ccc(Cn2c(=O)c3ccccc3n3c(CCC(=O)NCCCN4CCOCC4)nnc23)cc1,i
CC1(C(=O)NC2CCCCCC2)Cc2ccccc2C(=O)N1Cc1cccs1 (stereo not drawn),i
CN(C)CCc1c[nH]c2ccc(C[C@H]3COC(=O)N3)cc12,i
Cc1ccccc1CNC(=O)C1(C)Cc2ccccc2C(=O)N1Cc1cccc(C(F)(F)F)c1 (stereo not drawn),i
CC(C)Cn1c(=O)c2ccc(Cl)cc2n2c(SCC(=O)Nc3ccc4c(c3)OCO4)nnc12,i
Cc1cnc(C2CCOCC2)n1C1CCN(S(=O)(=O)c2ccc3c(c2)OCCO3)CC1,i
